The record followed here is the supplement of paper PMC9588786.

± gives the standard deviation of the averaged measurements.
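Note: viability read as CCK-8 absorbance at 450 nm in cells co-exposed to the GPX4 inhibitor RSL3, relative to a 0.01% DMSO vehicle control.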

For the assay, the system named is HT-1080. The assay can be described thus: relative cell viability with RSL3 co-treatment (fraction of control); higher = stronger protection from RSL3-induced ferroptosis (higher viability). The following applies: 10 µM.
As for `COc1cc(F)c(F)c(Nc2ccc(I)cc2F)c1NS(=O)(=O)C1(C[C@H](O)CO)CC1` [Refametinib (RDEA119, Bay 86-9766)], the relative cell viability came to 0.92 ± 0.01.
The figure for `C=CC(=O)Nc1cccc(Oc2nc(Nc3ccc(N4CCN(C)CC4)cc3)nc3ccsc23)c1` is 0.55 ± 0.082; for `O=C1c2ccc(Nc3ccc(F)cc3F)cc2CCc2ccc(OC[C@H](O)CO)cc21` [Skepinone-L] it is 0.513 ± 0.12.
The figure for `CN(C)C/C=C/C(=O)Nc1cc2c(Nc3ccc(F)c(Cl)c3)ncnc2cc1O[C@H]1CCOC1` [Afatinib (BIBW2992)] is 0.72 ± 0.061.
Take `COc1cc2ncnc(Oc3cccc(NC(=O)Nc4cc(C(C)(C)C(F)(F)F)on4)c3)c2cc1OC`: the relative cell viability amounted to 0.68 ± 0.17.
`Cc1ccc(Nc2nccc(N(C)c3ccc4c(C)n(C)nc4c3)n2)cc1S(N)(=O)=O`: the relative cell viability was found to be 0.597 ± 0.15.
Take `C=CC(=O)Nc1ccc2ncnc(Nc3ccc(OCc4cccc(F)c4)c(Cl)c3)c2c1`: the relative cell viability is 1.01 ± 0.01.
The figure for `COc1cc(Nc2ncc(F)c(Nc3ccc4c(n3)NC(=O)C(C)(C)O4)n2)cc(OC)c1OC` [R406 (free base)] is 0.79 ± 0.02; for `Cc1cnc(Nc2ccc(OCCN3CCCC3)cc2)nc1Nc1cccc(S(=O)(=O)NC(C)(C)C)c1` it is 0.433 ± 0.093; for `CNS(=O)(=O)C[C@H]1CC[C@H](N(C)c2[nH]cnc3nccc2-3)CC1` [Oclacitinib] it is 0.927 ± 0.075.
`COCC(=O)NC/C=C/c1ccc2ncnc(Nc3ccc(Oc4ccc(C)nc4)c(C)c3)c2c1`: the relative cell viability was determined as 0.647 ± 0.095.
With `CO[C@H]1C[C@@H]2CC[C@@H](C)[C@@](O)(O2)C(=O)C(=O)N2CCCC[C@H]2C(=O)O[C@H]([C@H](C)C[C@@H]2CC[C@@H](OCCO)[C@H](OC)C2)CC(=O)[C@H](C)/C=C(\C)[C@@H](O)[C@@H](OC)C(=O)[C@H](C)C[C@H](C)/C=C/C=C/C=C/1C` [Everolimus (RAD001)], the relative cell viability worked out at 0.607 ± 0.13.
Turning to `O=C(Nc1cccc(Nc2ncc(Br)c(NCCc3cnc[nH]3)n2)c1)N1CCCC1`, the relative cell viability turned out to be 0.743 ± 0.04.
The figure for `O=C(c1ccc(Nc2nccc(-c3cc4ccccc4s3)n2)cc1)N1CCC(N2CCCC2)CC1` [IKK-16 (IKK Inhibitor VII)] is 0.277 ± 0.038; for `O=C(Nc1c[nH]nc1-c1nc2ccc(CN3CCOCC3)cc2[nH]1)NC1CC1` it is 0.35 ± 0.14; for `N#C/C(=C(/N)Sc1ccc(N)cc1)c1ccccc1C(F)(F)F` it is 0.913 ± 0.038.
Regarding `NCC(=O)Nc1ccc(-n2nc(C(F)(F)F)cc2-c2ccc3c(ccc4ccccc43)c2)cc1`, the relative cell viability turned out to be 0.06 ± 0.056.
With `COc1cc2nccc(Oc3ccc(NC(=O)NC4CC4)c(Cl)c3)c2cc1C(N)=O` [Lenvatinib (E7080)], the relative cell viability is 0.56 ± 0.12.
The figure for `Nc1cccc(S(=O)(=O)N2CCCN(S(=O)(=O)c3ccc4c(c3)OCCO4)CC2)c1` is 0.767 ± 0.049; for `CN1CCN(c2ccc3nc(-c4c(N)c5c(F)cccc5[nH]c4=O)[nH]c3c2)CC1` [Dovitinib (TKI-258, CHIR-258)] it is 0.827 ± 0.1; for `CN1CCN(CCOc2cc(OC3CCOCC3)c3c(Nc4c(Cl)ccc5c4OCO5)ncnc3c2)CC1` [Saracatinib (AZD0530)] it is 0.727 ± 0.16.
For `COc1cc2nccc(Oc3ccc(NC(=O)C4(C(=O)Nc5ccc(F)cc5)CC4)cc3)c2cc1OC`, the relative cell viability amounted to 0.7 ± 0.21.
With `Nc1nc(N)c(N=O)c(OCC2CCCCC2)n1` the figure was 0.82 ± 0.01.
Consider `CO[C@H]1C[C@@H]2CC[C@@H](C)[C@@](O)(O2)C(=O)C(=O)N2CCCC[C@H]2C(=O)O[C@H]([C@H](C)C[C@@H]2CC[C@@H](OC(=O)C(C)(CO)CO)[C@H](OC)C2)CC(=O)[C@H](C)/C=C(\C)[C@@H](O)[C@@H](OC)C(=O)[C@H](C)C[C@H](C)/C=C/C=C/C=C/1C`, for which the relative cell viability worked out at 0.367 ± 0.11.
Regarding `CNCc1ccc(-c2cc(-c3nc(-c4ccc(S(=O)(=O)C(C)C)cc4)cnc3N)on2)cc1`, the relative cell viability came out at 0.47 ± 0.026.
The figure for `Nc1cccc(-c2cc3c(Oc4cccc(O)c4)ncnc3[nH]2)c1` is 0.483 ± 0.046; for `Cn1cc(-c2ccc3nnc(C(F)(F)c4ccc5ncccc5c4)n3n2)cn1` it is 0.743 ± 0.04; for `COc1ccc(-c2ccc3c(N4CCOCC4)nc(N4C[C@@H](C)O[C@@H](C)C4)nc3n2)cc1CO` it is 0.7 ± 0.07.
With `NC(=O)Nc1cc(-c2cccc(F)c2)sc1C(=O)N[C@H]1CCCNC1`, the relative cell viability is 0.55 ± 0.01.
With `CN1CCN(S(=O)(=O)c2ccc(-c3cnc(N)c(C(=O)Nc4cccnc4)n3)cc2)CC1`, the relative cell viability is 0.56 ± 0.087.
The figure for `Cc1nc(N)sc1-c1ccnc(Nc2ccc(N3CCOCC3)cc2)n1` is 0.6 ± 0.095; for `OCCn1cc(-c2cnc3nnn(Cc4ccc5ncccc5c4)c3n2)cn1` it is 0.813 ± 0.09; for `C[C@@H]1COC(Nc2ccc3ncnc(Nc4ccc(OCc5nccs5)c(Cl)c4)c3c2)=N1` [Varlitinib] it is 0.597 ± 0.1.
